Only some compounds are listed: those with a hit (about 2.7% of all), similar ones and a draw of the others.
PREPL inhibitor = inhibitors of human prolyl oligopeptidase-like enzyme PREPL; Q4J6C6; recombinant PREPL, fluorescence polarization activity-based probe; inhibition, % at 5.96 µM; 0.68% of 320,000 active; AID 2751; in the data active = inhibition above about 43%;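 also: 0% = enzyme with DMSO and 100% = wells lacking enzyme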
TMEM16A inh = mouse TMEM16A channel inhibition, primary screen | 1.2% of 310,000 active | normalized B-score (activity score, 25-100; higher = stronger inhibition) at 10 µM | HEK293 TMEM16A/YFP iodide influx fluorescence, ionomycin | Q8BHY3;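 active = ratio plate-corrected score three or more library SD toward inhibition, starting fluorescence score within five deviations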;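 also: score derived from kinetic fluorescence span divided by baseline fluorescence per well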
PP1 inh = PP1-alpha (human) inhibition in PP5 counter-screen; P62136; AID 2235; inhibition, % at 6.7 µM; purified PP1alpha, OMFP fluorescence; 0.9% of 320,000 active;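 active = inhibition above the mean inhibition of all tested compounds plus 3 SD, computed separately for each screening campaign, cut at about 15% in these data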
FID counter = fluorescent intercalator displacement, NS3 helicase counter-screen. 0.17% of 290,000 active. AID 1845. DNA fluorescent intercalator displacement, fluorescence. inhibition, % at 7.9 µM; in the data active = inhibition above about 37%;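 also: 0% = vehicle and 100% = reference compound; higher means more ethidium bromide displaced from hairpin DNA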
ANO1 activ = mouse TMEM16A channel activation, primary screen; Q8BHY3; HEK293 TMEM16A/YFP-H148Q/I152L, iodide quench fluorescence; hits give low values; B-score at 10 µM; 0.3% of 340,000 active; AID 623877;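 active = fluorescence-ratio B-score plate-corrected deviation score at least 3 library SD below zero, with starting fluorescence score within 5 deviations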;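 also: channel opened by trigger with iodide after compound preincubation; score built on the fluorescence ratio of max minus min over baseline; more negative score means more quench and so TMEM16A activation or potentiation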
PP5 inh = inhibitors of human protein phosphatase 5 (PP5); P53041; purified PP5c, OMFP substrate fluorescence; inhibition, % at 6.7 µM; 0.18% of 320,000 active; AID 1987;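 active = inhibition above the campaign's mean inhibition across all tested compounds plus 3 SD, cut at about 9.5% in these data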;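 also: 0% = DMSO only and 100% = 100 µM cantharidin control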
TMEM16A reconf = re-confirmation of mouse TMEM16A chloride channel inhibitors; shares compounds with TMEM16A inh; HEK293 TMEM16A/YFP-H148Q, iodide quench fluorescence; ionomycin added to raise cell calcium; inhibition, % at 10 µM; 39% of 2,300 active;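 active = mean duplicate percent inhibition, scaled so buffer wells are 0 and the reference blocker 100, over three buffer SD above buffer mean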
TMEM16A Ca cntr = counter-screen for TMEM16A inhibitors: effect on calcium mobilization; calcium response (% of ionomycin), % at 10 µM; shares compounds with TMEM16A inh; TMEM16A/YFP HEK293, Fluo4 calcium mobilization; 2% of 2,300 active;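 active = duplicate-averaged calcium signal over 20% of the ionomycin maximum, relative to buffer baseline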;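 also: each well's signal is peak minus trough fluorescence divided by its pre-addition baseline; 0% = buffer wells and 100% = ionomycin wells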
YFP-HEK293 quench = counter-screen for TMEM16A inhibitors: effect in parental YFP-HEK293 cells; shares compounds with TMEM16A inh; iodide YFP quench, ionomycin; YFP ratio F(max-min)/F0 at 10 µM; 2,300 tested, under 10 active; AID 652233;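 active = yellow fluorescent protein signal ratio exceeding the buffer control mean by over 5 SD of those controls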;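 also: ratio is mean of duplicate wells from kinetic YFP trace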
ClC-1 inh = blocks the rat ClC-1 voltage-dependent chloride channel; CHO ClC-1-YFP, iodide influx fluorescence quench; iodide control reads 0, buffer control 100; AID 652236; ratio percent, % at 10 µM; shares compounds with TMEM16A inh; 2,300 tested, under 10 active;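 active = duplicate-mean ratio percent above the mean of iodide-only control wells, which defines zero, plus 5 of their SD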;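 also: higher percent means stronger block of ClC-1 iodide influx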
An asterisk follows results filed as active; i = inactive; . = not tested or not shown.

SMILES	PREPL inhibitor	TMEM16A inh	PP1 inh	FID counter	ANO1 activ	PP5 inh	TMEM16A reconf	TMEM16A Ca cntr	YFP-HEK293 quench	ClC-1 inh
CCCCN(C)C(=O)c1nc2ccccn2c1CN1CCN(c2ccccn2)CC1	17.2	i	-3.2	-25.4	i	0.7	.	.	.	.
CN(Cc1cn(C)nc1-c1ccc(Oc2ccccc2)cc1)Cc1cnc2ccccn12	18.8	25*	2.1	3.2	i	-1.2	23.5%*	21.5%*	-1.19	-13.0
Cc1ccc2[nH]c3c(c2c1)CCC3=O	4.7	i	-1.8	-5.8	i	0.5	.	.	.	.
CCCCOC(=O)C1Cc2ccccc2C(=O)O1 (stereo not drawn)	3.7	100*	-5.0	-2.5	i	-1.2	i	i	-0.911	7.0
CCOC(=O)c1nc(-c2ccccc2)sc1C(C)=O	4.5	i	-2.9	-4.9	i	3.0	.	.	.	.
CCOC(=O)c1cnc2ccc(OCC)cc2c1NCc1cccnc1	14.1	i	7.5	8.8	i	0.4	.	.	.	.
CCOC(=O)CSc1nnc(NC(=O)c2cc([N+](=O)[O-])cc([N+](=O)[O-])c2)s1	15.5	25*	0.4	-8.0	i	3.9	i	i	-0.888	-11.0
CC(C)(CNC(=O)c1ccc([N+](=O)[O-])c(Cl)c1)CNC(=O)c1ccc([N+](=O)[O-])c(Cl)c1	25.3	100*	2.5	3.4	i	6.5	i	i	-0.82	-15.5
COc1cccc(CN(C)C(=O)c2cccc(S(=O)(=O)Nc3cccc(C)c3)c2)c1OC	.	.	.	.	i	.	.	.	.	.
c1nc(NCC2CCCO2)c2[nH]cnc2n1 (stereo not drawn)	8.8	25*	-3.5	2.1	i	1.4	i	i	-1	-14.5
CCOc1ccc(N2CC(C(=O)Nc3cc(S(=O)(=O)N4CCCCC4)ccc3C)CC2=O)cc1 (stereo not drawn)	8.5	.	.	.	i	.	.	.	.	.
N#CCC(=O)N/N=C/c1ccc(OCc2ccccc2)cc1	2.9	i	-1.0	-6.0	i	0.6	.	.	.	.
Cc1ccc(-c2ccc(S(=O)(=O)N3CCN(C)CC3)cc2)cc1	-20.7	100*	-2.8	9.3	i	-1.9	i	i	-0.847	-10.0
CC(C)c1ccc2c(c1)C1(NN=C(c3ccccc3)S1)C(=O)N2 (stereo not drawn)	5.8	25*	15.7*	-5.4	i	2.8	29.0%*	i	-0.863	-8.0
Cn1c(C(=O)N2CCN(c3nc4ccccc4s3)CC2)cc2sccc21	6.9	i	0.7	-6.3	i	1.8	.	.	.	.
CC1CCCN(S(=O)(=O)c2ccc(C(=O)Nc3nnc(-c4ccccc4Cl)o3)cc2)C1 (stereo not drawn)	0.1	100*	-0.7	-7.8	i	1.3	22.5%*	i	-0.852	-8.5
NC(=O)c1ccc(NC(=O)c2ccc(CN3CCOCC3)cc2)cc1	12.6	i	1.1	-5.3	i	4.9	.	.	.	.
CCOC(=O)C(=O)N(CC)C1CCS(=O)(=O)C1 (stereo not drawn)	9.6	100*	-2.7	2.8	i	0.9	i	i	-1.01	-17.0
COc1cc(/C=N/Nc2nc(Nc3ccccc3)nc(N3CCCCC3)n2)ccc1OCC(=O)O	13.7	i	9.9	-11.2	i	-1.1	.	.	.	.
CCC1c2ccc(C)n2CCN1C(=O)Nc1cc(Cl)ccc1OC (stereo not drawn)	0.6	i	2.1	-2.9	i	1.5	16.0%*	i	-0.98	-9.5
O=C(c1ccc2c(c1)N(Cc1cccc(Cl)c1)C(=O)c1ccccc1S2(=O)=O)N1CCN(c2ccccn2)CC1	-18.1	i	7.7	-18.4	i	1.8	.	.	.	.
CCc1c(C)nc2ncnn2c1Nc1ccc(C)cc1	0.5	i	2.1	-10.0	i	1.6	.	.	.	.
CN(CC(=O)Nc1cccc(S(=O)(=O)N2CCCC2)c1)CC(=O)Nc1ccc(Cl)c(C(F)(F)F)c1	20.7	25*	1.1	.	i	5.4	i	i	-1.22	-2.0
Nc1c(C(=O)N/N=C/c2cccnc2)oc2nc(-c3ccccc3)cc(-c3ccco3)c12	-3.3	i	-0.7	-12.7	i	-2.9	i	i	-1.12	1.0
C/C1=C\CCC2C(/C=C(\C)CC1)OC(=O)C2CN1CCCCC1 (stereo not drawn)	-8.6	i	-1.2	-10.1	i	0.1	.	.	.	.
SMILES	PREPL inhibitor	TMEM16A inh	PP1 inh	FID counter	ANO1 activ	PP5 inh	TMEM16A reconf	TMEM16A Ca cntr	YFP-HEK293 quench	ClC-1 inh
CSCC[C@H](NS(=O)(=O)c1ccc(C)cc1)C(=O)N1CCC(C(=O)N[C@H](C(=O)O)c2ccccc2)CC1	0.2	i	-5.3	-28.3	i	0.9	.	.	.	.
Cc1ccnc(Nc2nc(-c3ccc(F)cc3)cs2)c1	16.5	100*	1.2	-3.6	i	3.9	i	i	-1.07	-1.5
CC(=O)NCCc1ccc(C(=O)COC(=O)c2cc(C)oc2C)cc1	11.7	.	.	.	i	.	.	.	.	.
COc1ccc2[nH]cc(/C=C/c3cc[n+](C)cc3)c2c1	23.4	i	-2.8	2.7	i	-1.4	.	.	.	.
CC1=C(C(=O)OCCNC(=O)c2ccccc2O)C(c2ccccc2[N+](=O)[O-])C(C(=O)OCC2CCCO2)=C(C)N1 (stereo not drawn)	10.4	i	-2.1	-15.1	i	2.5	.	.	.	.
CCn1c(SCC(=O)N2CCN(c3ccccc3)CC2)nnc1-c1c[nH]c2ccccc12	-5.3	i	1.9	-33.5	i	1.7	.	.	.	.
COc1ccc(-c2nc(CN3CCN(c4ncnc5ccccc45)CC3)c(C)o2)c(OC)c1	0.8	100*	-2.6	-22.3	i	-1.8	19.5%*	i	-1.06	-15.0
CCCC1(c2ccccc2)NC(=O)N(CC(=O)Nc2cc(C)ccc2OC)C1=O (stereo not drawn)	-7.4	i	-2.9	-27.6	i	0.7	.	.	.	.
CCC(=O)N1c2ccc(S(=O)(=O)N3CCN(c4ccc([N+](=O)[O-])cc4)CC3)cc2CC1C (stereo not drawn)	-60.7	25*	-0.1	-25.7	i	0.5	i	i	-1.23	-17.5
C/C=C(/C)C(=O)OC1c2c(ccc3ccc(=O)oc23)OC(C)(C)C1OC(=O)/C(C)=C\C (stereo not drawn)	0.5	25*	7.2	-22.3	i	-0.7	28.0%*	26.5%*	-1	-16.5
Cc1nnc(NC(=O)C2CC(=O)N(c3ccc4c(c3)OCCO4)C2)s1 (stereo not drawn)	5.7	.	-2.1	.	i	1.8	.	.	.	.
Cc1ccsc1/C=N/NC(=O)CC(=O)NCC(C)C	-5.2	i	4.6	-3.8	i	2.1	.	.	.	.
CC1Cc2ccccc2N1C(=S)Nc1ccc(S(N)(=O)=O)cc1 (stereo not drawn)	9.6	100*	-2.5	-0.7	i	1.6	i	i	-0.864	-21.0
